For orientation: inhibition means the relative decrease from the control value, in per cent.

Assay [1] in a line: compounds altering circadian rhythm period length – cell-based, LOPAC library, luminescence reporter (AID 2774; call rule not given here;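 also: values are relative to mean of DMSO wells on each plate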). To be noted: circadian reporter cells, at 7 µM, actives lie on both sides.
The test system of assay [2] is Hepatitis C virus NS3 helicase. The assay is described as follows: blockers of NS3h binding to ssDNA – biochemical, fluorescence polarization, LOPAC1280 library, primary screen (AID 687035; in the data active = inhibition above about 37%). To be noted: Purified HCV NS3 helicase, Cy5-dT15 ssDNA binding fluorescence polarization; stronger effect = higher value; concentration not given here.
A short description of assay [3]: compounds altering Cy5-DNA-NS3h complex signal – biochemical, LOPAC1280, artefact control for HCV NS3 helicase inhibitor project (AID 687037; call rule not given here). To be noted: Cy5-DNA-NS3h complex fluorescence interference counterscreen. For orientation: Counterscreens check selectivity or assay interference.
Assay [4] deals with Hepatitis C virus NS3 helicase. The assay is described as follows: blockers of NS3h binding to DNA – biochemical, fluorescence polarization, NIH Clinical Collection, primary screen (AID 743270; call rule not given here). To be noted: NS3 helicase binding to Cy5-dT15 DNA, stronger effect = higher value, concentration not given here.
Assay [5] concerns the target Single-stranded DNA-binding protein (Escherichia coli (strain K12)) (UniProt P0AGE0). The assay is described as follows: SSB-ssDNA binding inhibitors – biochemical, fluorescence polarization, NIH Clinical Collection, counter-screen for HCV NS3 helicase inhibitor project (AID 743271; in the data active = inhibition above about 28%). To be noted: E. coli SSB-DNA binding, stronger effect = higher value, concentration not given here. On the technique in general: Polarisation of emitted light reports the rotation of a fluorescent probe.

Assay [6] in a line: compounds distorting NS3 helicase fluorescence signal – biochemical, NIH Clinical Collection, artefact control for HCV NS3 helicase inhibitor project (AID 743272; call rule not given here). As to conditions: fluorescence interference counterscreen, HCV NS3 helicase assay; stronger effect = lower value.
Assay [7] is described as follows: blockers of cellular phospholipid synthesis – cell-based, LOPAC library, screen 4, primary screen (AID 1347384; call rule not given here). To be noted: animal cells, phospholipid biosynthesis inhibition screen; at 10 µM.
Another assay concerns F380Y. Description: BK channel mutant inhibitors and activators – cell-based, U2OS BacMam, thallium flux, beta subunits, selectivity assay, profiling panel (AID 1259406).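 Also: initial slope of Thallos dye fluorescence rise after thallium is added; log ratio against the mean of 0.3% DMSO vehicle wells on the same plate.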 To be noted: U2OS BacMam BK variants, at 30 µM.
In the next assay the test system is F380Y/beta2Delta. The assay is described as above. As to conditions: U2OS BacMam BK variants, at 30 µM.
In assay [8] the target is Calcium-activated potassium channel subunit alpha-1 (Homo sapiens) + Leucine-rich repeat-containing protein 26 (Homo sapiens) (UniProt Q12791+Q2I0M4). The assay is described as above. To be noted: U2OS BacMam BK variants, F380Y/Slo1WT/gamma1, at 30 µM.
Calcium-activated potassium channel subunit alpha-1 (Homo sapiens) + Leucine-rich repeat-containing protein 26 (Homo sapiens), sequence (Q2I0M4 whole entry, looked up, one chain of several): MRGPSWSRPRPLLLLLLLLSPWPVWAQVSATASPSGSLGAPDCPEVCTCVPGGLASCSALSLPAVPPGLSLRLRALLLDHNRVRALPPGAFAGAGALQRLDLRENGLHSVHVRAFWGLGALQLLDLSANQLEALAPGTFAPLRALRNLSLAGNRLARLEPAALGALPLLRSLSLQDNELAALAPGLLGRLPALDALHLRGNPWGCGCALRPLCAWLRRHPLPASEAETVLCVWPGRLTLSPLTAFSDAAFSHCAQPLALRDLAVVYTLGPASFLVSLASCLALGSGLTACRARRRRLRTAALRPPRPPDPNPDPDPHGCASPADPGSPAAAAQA
For the next assay, the system named is R275C. Described as above. To be noted: U2OS BacMam BK variants, at 30 µM.
Another assay concerns R275C/beta1. The assay is described as above. To be noted: U2OS BacMam BK variants, at 30 µM.
The test system of another assay is R275C/beta2Delta. Described as above. To be noted: U2OS BacMam BK variants, at 30 µM.
Assay [9] in a line: blockers of polyQ-driven CASP3 activation – cell-based (AID 1583). As to conditions: polyglutamine-induced caspase-3 activation, cell assay; stronger effect = higher value;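 tested at 10 µM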.
Assay [10] can be described thus: yeast 75Q aggregation reduction – 75Q-TubU reporter (AID 1593). As to conditions: Yeast 75Q polyglutamine aggregation reporter.
The nature of assay [11]: restoration of touch response, mutant HTT neurons – whole organism, C. elegans mechanosensory neurons, N-terminal huntingtin (AID 1599). To be noted: C. elegans polyQ-huntingtin mechanosensory neurons, stronger effect = higher value.
Assay [12] can be described thus: blockers of cytochrome c efflux from mitochondria – biochemical, purified mitochondria (AID 1603).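 Also: mouse liver mitochondria challenged with calcium chloride; signal normalized to the plate average as 100%.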 As to conditions: stronger effect = lower value.
The nature of assay [13]: polyglutamine aggregate formation blockers (AID 1604). To be noted: polyglutamine-induced protein aggregation inhibition assay; stronger effect = higher value; tested at 2.5 µM.
A short description of assay [14]: glutamate transport activators, MN-1 cells, MN-1 cell line (AID 1612).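 Also: tested at 1 µM final; 0% = mean of DMSO vehicle wells on each plate; positive means more glutamate uptake than control and negative means less.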 To be noted: MN-1 motor neuron cells, stronger effect = higher value.
A short description of assay [15]: 75Q-TubH aggregate inhibition, S. cerevisiae, yeast (AID 1616). To be noted: S. cerevisiae 75Q-TubH polyglutamine aggregation suppression; stronger effect = higher value.

For part of these data: Potency and affinity values are given separately. Activity calls are given as the source filed them.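 The calls were made as follows, unless noted: active = thallium flux through the channel raised or lowered by more than 3 SD from vehicle-only wells, actives on both sides; inactive = the rest.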

As to `O=C(O)CCc1nc(-c2ccccc2)c(-c2ccccc2)o1`, the period change in assay [1] was 0.145 h (inactive). In addition, the figures for the inhibition in assay [2], in assay [4] and in [5] were -4% (inactive), 1.19% (inactive) and 2.21% (inactive), respectively. In addition, the fluorescence ratio (interference) in assay [3] is 1 (inactive). Besides, the fluorescence ratio in assay [6] was 0.94 (inactive). For the same compound, in [7], the compound was called inactive. The log fold change Tl+ flux with F380Y is 0.0468 (inactive); in the assay with F380Y/beta2Delta it was 0.0584 (inactive); in assay [8] it was 0.0291 (inactive); with R275C, -0.025 (inactive); in the assay with R275C/beta1 it was 0.113 (active); in the assay with R275C/beta2Delta, 0.0648 (inactive).

On to `CC12CCC(CC1)C(C)(C)O2`, for which, in assay [9], the inhibition stood at 20.8%. The score in assay [10] stood at 1.26. Moreover, the rescue above control in assay [11] was 2.25. For the same compound, the cytochrome c release ratio in assay [12] worked out at 0.96. In addition, the inhibition of aggregation in [13] worked out at 71.8%. Moreover, the glutamate uptake change in [14] is -6.04%. Moreover, the aggregation suppression score in [15] came to 1.21.

`CN1C(=O)CC[C@H]1c1cccnc1`: the inhibition is 25.7% in [9], -2% (inactive) in [2], 5.15% (inactive) in [4] and 6.83% (inactive) in assay [5]. In [10], this compound showed a score of 1.01. The compound further came in with a rescue above control in assay [11] of -5.98. Besides, in [12], the cytochrome c release ratio was found to be 0.78. The compound also gave an inhibition of aggregation in assay [13] of 72.2%. Further, in assay [14], the glutamate uptake change is 11.3%. In [15], this compound yielded an aggregation suppression score of 1.36. Further, the period change in assay [1] was 0.1 h (inactive). In addition, the fluorescence ratio (interference) in [3] is 1 (inactive). Further, in assay [6], the fluorescence ratio was 0.91 (inactive). In addition, the result in [7] was inactive. The log fold change Tl+ flux in the assay on F380Y was -0.00809 (inactive); with F380Y/beta2Delta it was 0.00811 (inactive); in [8], 0.0267 (inactive); with R275C, -0.00497 (inactive); in the assay on R275C/beta1, -0.0358 (inactive); in the assay on R275C/beta2Delta, -0.0502 (inactive).

Regarding `CN1CCN(C2=Nc3cc(Cl)ccc3Nc3ccccc32)CC1`, the inhibition in assay [9] is -23.8%; in [2], -3% (inactive); in [4] it was -2.27% (inactive); in assay [5] it was -3.53% (inactive). Further, in assay [10], the score was 1.19. The cytochrome c release ratio in assay [12] is 1.52. In addition, the inhibition of aggregation in assay [13] was 65.4%. The glutamate uptake change in assay [14] is -8.51%. Besides, in [15], the aggregation suppression score is 1.14. The period change in assay [1] was 0.13 h (inactive). For the same compound, the fluorescence ratio (interference) in assay [3] was 1 (inactive). In addition, the fluorescence ratio in assay [6] is 1.01 (inactive). In assay [7], the compound was classed as inactive. In addition, the log fold change Tl+ flux in the assay on F380Y was 0.296 (active); with F380Y/beta2Delta, 0.389 (active); in [8], 0.0716 (inactive); with R275C, 0.0716 (inactive); in the assay on R275C/beta1, 0.156 (active); in the assay with R275C/beta2Delta it was 0.106 (active).

Consider `CCCC(CCC)C(=O)O`, for which the inhibition in assay [9] is 28.5%; in assay [2], 0% (inactive); in assay [4], -1.36% (inactive); in [5], -1.24% (inactive). The score in assay [10] stood at 1.39. The compound also gave a rescue above control in [11] of 2.58. Moreover, the cytochrome c release ratio in assay [12] is 0.86. In assay [13], this compound showed an inhibition of aggregation of 40.9%. Further, the glutamate uptake change in assay [14] was -8.08%. This compound also displayed an aggregation suppression score in [15] of 0.716. Besides, the period change in [1] was 0.1 h (inactive). Besides, the fluorescence ratio (interference) in assay [3] is 1 (inactive). For the same compound, the fluorescence ratio in [6] is 0.99 (inactive). Also, in assay [7], the outcome was inactive. In addition, the log fold change Tl+ flux with F380Y was -0.0169 (inactive); with F380Y/beta2Delta it was 0.0329 (inactive); in assay [8], -0.023 (inactive); with R275C, 0.0376 (inactive); with R275C/beta1, -0.0394 (inactive); with R275C/beta2Delta, 0.0234 (inactive).

In the case of `O=C(CCCN1CCC(O)(c2ccc(Cl)cc2)CC1)c1ccc(F)cc1`, the inhibition is -12.1% in [9], -3% (inactive) in assay [2], -12.4% (inactive) in assay [4] and 1.18% (inactive) in [5]. The same compound came in with a score in [10] of 1.43. The compound further came in with a rescue above control in [11] of 27.6. The cytochrome c release ratio in assay [12] came out at 1.55. The inhibition of aggregation in [13] was 81.4%. The glutamate uptake change in assay [14] was 6.85%. This compound also registered an aggregation suppression score in assay [15] of 1.09. Further, the period change in [1] is 0.015 h (inactive). Further, the fluorescence ratio (interference) in [3] is 1 (inactive). Also, the fluorescence ratio in assay [6] is 0.89 (inactive). In addition, the result in assay [7] was inactive. The log fold change Tl+ flux is 0.00184 (inactive) with F380Y; 0.0376 (inactive) with F380Y/beta2Delta; -0.0288 (inactive) in assay [8]; -0.231 (active) in the assay with R275C; 0.104 (active) with R275C/beta1; -0.165 (active) in the assay with R275C/beta2Delta.

(Values after PubChem BioAssay.)
